For orientation: viability means a read-out of living cells in per cent, often relative to untreated cells. As a reminder, the inhibition is the relative decrease from the control value, in per cent.

Records with an inconclusive call do not appear. Activity calls are given as the source filed them.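 The calls were made as follows, unless noted: active = viability at or below 10% of carrier control in both of two separate runs; inconclusive = viability at or below 10% in only one of the two runs; inactive = the rest.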

Here are results for nine molecules from PubChem BioAssay.

Assay [1] is described as follows: Her2 expression decrease, cell viability multiplex – SKBR3 breast tumor cells, AlphaScreen, ATP viability, primary screen (AID 461;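 active = Her2 level under about 52% in both replicate screens, with viability over 70% of control, limit read from the data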;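 as to Her2 level: lower value means less Her2 protein in the cells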;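 as to viability: percent of carrier control wells set as 100% viability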). The following applies: SKBR3 Her2 protein level, 18-24 h, measured here: SKBR3 viability, ATP luminescence, at 10 µM. A general note: Bead proximity is the source of the signal in Alpha formats.
In assay [2] the target is Receptor tyrosine-protein kinase erbB-2 (Homo sapiens) (UniProt P04626). The assay is described as above. The following applies: 18-24 h, at 10 µM, stronger effect = lower value.
Receptor tyrosine-protein kinase erbB-2 (Homo sapiens), sequence (P04626 whole entry, looked up): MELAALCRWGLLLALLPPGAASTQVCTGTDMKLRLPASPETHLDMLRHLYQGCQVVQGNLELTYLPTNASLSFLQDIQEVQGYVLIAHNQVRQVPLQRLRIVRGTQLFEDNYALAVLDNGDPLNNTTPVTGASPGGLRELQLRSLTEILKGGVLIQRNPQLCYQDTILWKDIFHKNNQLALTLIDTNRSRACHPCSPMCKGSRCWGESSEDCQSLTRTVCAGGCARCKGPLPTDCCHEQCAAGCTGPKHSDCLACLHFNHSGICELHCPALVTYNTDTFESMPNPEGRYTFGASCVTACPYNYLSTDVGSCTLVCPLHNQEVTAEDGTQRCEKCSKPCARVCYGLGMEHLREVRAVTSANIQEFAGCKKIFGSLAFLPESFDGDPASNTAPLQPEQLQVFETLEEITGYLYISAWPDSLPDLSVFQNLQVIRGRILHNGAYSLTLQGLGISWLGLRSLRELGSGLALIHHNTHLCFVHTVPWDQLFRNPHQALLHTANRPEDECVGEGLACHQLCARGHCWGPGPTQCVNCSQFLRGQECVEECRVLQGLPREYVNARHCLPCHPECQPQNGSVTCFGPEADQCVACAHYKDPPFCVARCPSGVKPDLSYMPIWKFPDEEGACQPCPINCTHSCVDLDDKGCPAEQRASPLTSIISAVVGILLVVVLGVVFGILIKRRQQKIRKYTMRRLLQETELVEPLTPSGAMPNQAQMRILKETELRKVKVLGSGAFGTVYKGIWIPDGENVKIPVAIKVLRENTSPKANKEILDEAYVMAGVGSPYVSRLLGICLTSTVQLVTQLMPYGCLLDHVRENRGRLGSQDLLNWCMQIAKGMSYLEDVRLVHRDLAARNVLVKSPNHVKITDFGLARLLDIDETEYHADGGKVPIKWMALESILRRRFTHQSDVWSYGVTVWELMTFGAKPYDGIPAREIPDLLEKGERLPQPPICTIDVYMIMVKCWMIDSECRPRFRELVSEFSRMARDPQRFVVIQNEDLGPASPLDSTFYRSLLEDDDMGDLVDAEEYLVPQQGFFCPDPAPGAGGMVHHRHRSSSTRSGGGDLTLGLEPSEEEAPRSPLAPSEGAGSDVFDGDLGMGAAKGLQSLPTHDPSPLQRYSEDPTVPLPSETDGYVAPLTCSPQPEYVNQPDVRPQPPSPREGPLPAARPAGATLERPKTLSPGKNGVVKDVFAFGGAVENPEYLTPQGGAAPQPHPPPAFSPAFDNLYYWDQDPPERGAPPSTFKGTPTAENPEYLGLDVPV
The nature of assay [3]: reduced viability of SK-BR-3 breast cancer cells – cell-based, 24 h, human, pilot screen (AID 572).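 Also: compound exposure lasted between 18 and 24 h rather than exactly 24 h; 100% = carrier-treated control wells.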 The following applies: SK-BR-3 viability, CellTiter-Glo luminescence, at 10 µM, stronger effect = lower value. On the technique in general: ATP-based viability assays read luminescence as a measure of living cells.
Assay [4] is described as follows: HUVEC growth inhibition – cell-based, human, primary screen (AID 575;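 active = viability at or below 30% in both replicate assays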;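 also: 100% = median of untreated cell wells with 0.1% DMSO on each plate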). The conditions noted are these: HUVEC proliferation, CellTiter-Glo luminescence, 72 h; at 10 µM; stronger effect = lower value.
Assay [5] is described as follows: H69AR cell proliferation blockers – human, duplicate replicates, primary screen (AID 580;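 active = viability at or under a set limit in both replicates, limit being median viability minus 3 SD, cut at about 48% in these data, passing the limit was not always enough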;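 also: 100% = mean luminescence of untreated wells and 0% = no signal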). The following applies: H69AR lung tumor cells viability, ATP luminescence, 72 h; at 10 µM; stronger effect = lower value.
Assay [6] is described as follows: MRP1 drug-resistance reversers in H69AR cells – cell-based, doxorubicin co-treatment, pilot screen (AID 601;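 active = viability loss from added drug above about 55%, and viability with drug at most 40%, in both replicates, limit read from the data, passing the limit was not always enough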). The conditions noted are these: CellTiter-Glo, 72 h, at 10 µM; for differential viability (reversal): stronger effect = higher value.
The nature of assay [7]: yeast transport mutant growth inhibition pilot in 384-well plates, post-Golgi transport modulator project (AID 636; in the data active = inhibition above about 31%). The conditions noted are these: absorbance 615 nm, about 18 h, stronger effect = higher value.
A short description of assay [8]: growth suppression of yeast trafficking mutant, preliminary HTS, modulators of trafficking downstream of Golgi apparatus project, 1536-format plate, OD 615 nm (AID 637; in the data active = inhibition above about 30%). The conditions noted are these: yeast transport mutant growth, absorbance 615 nm, 18 h; stronger effect = higher value.
Assay [9] can be described thus: S. cerevisiae growth inhibition in permissive medium (OD615), pilot counter-assay for S. cerevisiae lifespan shortening project, permissive growth control (AID 705;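 active = growth inhibition above 25% in both replicates, a cutoff set 3 SD above the mean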). The conditions noted are these: OD615, 24 h, at 10 µM, stronger effect = higher value.
The nature of assay [10]: S. cerevisiae growth inhibition in restrictive medium, OD615, pilot screen, restrictive growth control, yeast lifespan reduction project (AID 706;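 active = growth inhibition above a set limit, 3 SD over mean compound inhibition, in both replicates, cut at about 43% in these data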;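 also: modified DeaD lifespan yeast strain shifted to restrictive glucose medium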). The conditions noted are these: OD615, 48 h, at 10 µM, stronger effect = higher value.
Assay [11] can be described thus: doxorubicin toxicity protection in MRP-1 cells – H69AR cells, CellTiter-Glo, duplicate, MRP-1 activator project, pilot screen (AID 807;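 active = viability increase at or above a cutoff of the median across tested compounds plus 3 SD, cut at about 8.5% in these data, passing the limit was not always enough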;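 also: compound pretreatment 18-22 h then 72 h combined with doxorubicin; 0% = doxorubicin alone and 100% = vehicle without doxorubicin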). The following applies: H69AR viability with doxorubicin, CellTiter-Glo luminescence; at 10 µM; stronger effect = higher value.
Assay [12] is described as follows: viability of HCT116 without oncogenic beta-catenin – human colon tumor cells, pilot screen (AID 823;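 active = cell viability at or below a set limit in both duplicate runs, the limit being the all-compound median minus 4 SD, cut at about 23% in these data, passing the limit was not always enough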;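 also: 0% = wells killed by 20 µM Hyamine and 100% = untreated DMSO cell wells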). The conditions noted are these: HCT116 beta-catenin knockout viability, CellTiter-Glo, 60 h; at 10 µM; stronger effect = lower value.
Assay [13] in a line: viability of PTEN-null HCT116 cells – cell-based, HCT116 clonal line, CellTiter-Glo, pilot screen (AID 824;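 active = viability at or below 27.92% in each of two runs, the all-compound median minus 4 SD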;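 also: 0% = 20 µM Hyamine control and 100% = vehicle cell control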). The conditions noted are these: HCT116 PTEN-deleted viability, 60 h, at 10 µM, stronger effect = lower value.
Assay [14] in a line: RAM pathway blockade in budding yeast – dse1pr::URA3 reporter, 5-FOA selection, pilot screen (AID 869;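 active = inhibition over a set limit, the all-compound mean plus 3 SD, in both replicate runs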;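 also: 0% = DMSO wells with no growth and 100% = 10 µM 1-NA-PP1 with full growth; RAM network block rescues cells from 5-FOA so hits raise OD615 growth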). The following applies: S. cerevisiae dse1pr::URA3 5-FOA growth, OD615, 2 d; at 10 µM; stronger effect = higher value; strain carries analog-sensitive mutant Cbk1 kinase.
The nature of assay [15]: RAM signaling pathway blockade in yeast – S. cerevisiae, Pdr1DBD-CYC8 efflux-inhibited sensitized strain, primary screen (AID 1298;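 active = RAM network inhibition above 8.4% in each of two replicates, 3 SD over the compound average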;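 also: 0% = DMSO untreated cells without growth and 100% = 10 µM 1-NA-PP1 full growth; higher means more yeast growth rescued from 5-FOA killing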). The following applies: S. cerevisiae cbk1-as DSE1-URA3 strain, 5-FOA growth OD615, 2 d; at 50 µM; stronger effect = higher value.
Setting [16] is: H69AR cells + 2 uM doxorubicin, measured here: viability with 2 uM doxorubicin, stronger effect = lower value.
Setting [17] is: H69AR cells, compound alone cytotoxicity.

With `Cc1n[nH]c(C)c1N1C(=O)c2cccc3cc(Br)cc(c23)C1=O`, the viability in assay [1] was 74.5%; in assay [3], 74.5% (inactive); in assay [4] it was 85.5% (inactive); in assay [5] it was 81.1% (inactive); in [6] (setting [16]) it was 82.4%; in assay [6] (setting [17]), 81.1%. In addition, the viability in [12] was 107% (inactive); in assay [13], 101% (inactive). The Her2 level in assay [2] is 79% (inactive). Further, the differential viability (reversal) in assay [6] (H69AR cells + 2 uM doxorubicin) was -1.29% (inactive). Also, the values for the inhibition in assay [7], in [8] and in assay [14] were 0.26% (inactive), -4% (inactive) and 3.01% (inactive), respectively. Further, the values for the growth inhibition in assay [9] and in assay [10] were -11.5% (inactive) and -11.6% (inactive), respectively. For the same molecule, in [11], the viability increase was -2.41% (inactive). In assay [15], the RAM network inhibition was 4.68% (inactive).
For `COc1ccc(NC(=O)c2cnc3n(c2=O)CCS3)cc1OC`, the viability was 112% in [1]; 112% (inactive) in assay [3]; 88.2% (inactive) in [4]; 95.7% (inactive) in assay [5]; 83.9% in assay [6] (setting [16]); 95.7% in assay [6] (setting [17]). Moreover, the figures for the viability in assay [12] and in [13] were 109% (inactive) and 103% (inactive), respectively. Besides, the Her2 level in assay [2] was 106% (inactive). In assay [6] (H69AR cells + 2 uM doxorubicin), the differential viability (reversal) was 11.8% (inactive). The inhibition in assay [7] was -3.07% (inactive); in [8], -4.59% (inactive); in assay [14] it was 2.45% (inactive). Besides, the results for the growth inhibition in assay [9] and in assay [10] were -14.6% (inactive) and -5.98% (inactive), respectively. In [11], the viability increase is 1.5% (inactive). For the same molecule, the RAM network inhibition in [15] was 7.24% (inactive).
Consider `Cc1ccc(NC(=O)CN(c2ccc3c(c2)OCO3)S(=O)(=O)c2c(C)n[nH]c2C)cc1`, for which the viability in assay [1] is 92%; in [3], 92% (inactive); in assay [4], 85.1% (inactive); in [5], 93.1% (inactive); in assay [6] (setting [16]) it was 91.5%; in [6] (setting [17]), 93.1%. For the same molecule, the viability in assay [12] is 95.7% (inactive); in assay [13], 96.9% (inactive). Moreover, the Her2 level in [2] is 83% (inactive). The differential viability (reversal) in assay [6] (H69AR cells + 2 uM doxorubicin) was 1.52% (inactive). Also, the results for the inhibition in [7], in assay [8] and in assay [14] were -5.73% (inactive), 2.33% (inactive) and 3.25% (inactive), respectively. Also, the growth inhibition in [9] was -13.4% (inactive); in assay [10], -19.2% (inactive). In [11], the viability increase is 2.09% (inactive). Moreover, the RAM network inhibition in assay [15] was 5.15% (inactive).
For the molecule `CCCCn1c(CN2CCN(c3ccccc3)CC2)nc2c1c(=O)n(C)c(=O)n2C`, the viability in assay [1] is 89%; in assay [3] it was 89% (inactive); in [4] it was 85.7% (inactive); in [5], 85.6% (inactive); in assay [6] (setting [16]), 66.4%; in assay [6] (setting [17]), 85.6%. The viability in assay [12] is 36.1% (inactive); in assay [13], 65.2% (inactive). For the same molecule, the Her2 level in assay [2] was 105% (inactive). Moreover, the differential viability (reversal) in [6] (H69AR cells + 2 uM doxorubicin) is 19.2% (inactive). Moreover, the inhibition in assay [7] was -2.27% (inactive); in assay [8], -3.67% (inactive); in assay [14] it was 0.475% (inactive). Moreover, the growth inhibition is -4.55% (inactive) in assay [9] and 1.55% (inactive) in assay [10]. Also, the viability increase in assay [11] was -3.11% (inactive). In addition, the RAM network inhibition in [15] was 2.8% (inactive).
As for `CCOC(=O)N1CCN(C(=O)c2c(-c3ccccc3)noc2C)CC1`, the viability in [1] was 78%; in assay [3], 78% (inactive); in assay [4], 96.6% (inactive); in [5], 95.2% (inactive); in assay [6] (setting [16]), 89.5%; in assay [6] (setting [17]) it was 95.2%. Also, the viability is 104% (inactive) in assay [12] and 87.6% (inactive) in assay [13]. In assay [2], the Her2 level was 104% (inactive). Besides, the differential viability (reversal) in [6] (H69AR cells + 2 uM doxorubicin) is 5.67% (inactive). Besides, the inhibition in [7] is -6.67% (inactive); in assay [8] it was -2.5% (inactive); in assay [14], 3% (inactive). For the same molecule, the growth inhibition in assay [9] is -9.5% (inactive); in [10], -0.595% (inactive). Also, the viability increase in [11] is -2.25% (inactive). The RAM network inhibition in assay [15] is 4.25% (inactive).
As to `O=C(Nc1ccncc1)C1CCCN(S(=O)(=O)c2cccc3cccnc23)C1` (stereo not drawn), the viability in assay [1] was 84.5%; in [3] it was 84.5% (inactive); in assay [4] it was 63% (inactive); in assay [5] it was 17.4% (active); in assay [6] (setting [16]) it was 76.2%; in assay [6] (setting [17]), 17.4%. Also, the viability was 19.9% (active) in assay [12] and 23.8% (active) in [13]. In assay [2], the Her2 level is 104% (inactive). Further, the differential viability (reversal) in assay [6] (H69AR cells + 2 uM doxorubicin) is -58.8% (inactive). The inhibition is -7.07% (inactive) in assay [7], 3.33% (inactive) in [8] and 1.59% (inactive) in [14]. Besides, the growth inhibition in [9] was -10.3% (inactive); in assay [10], -4.11% (inactive). Besides, the viability increase in assay [11] is -6.31% (inactive). In addition, the RAM network inhibition in assay [15] was 2.56% (inactive).
In the case of `Cc1ccc(OCC(O)CN2C(=O)NC(C)(C)C2=O)cc1C` (stereo not drawn), the viability is 105% in [1]; 105% (inactive) in [3]; 88% (inactive) in assay [4]; 102% (inactive) in assay [5]; 86.4% in [6] (setting [16]); 102% in assay [6] (setting [17]). For the same molecule, the results for the viability in [12] and in [13] were 105% (inactive) and 94% (inactive), respectively. Besides, the Her2 level in assay [2] is 94.5% (inactive). Further, in assay [6] (H69AR cells + 2 uM doxorubicin), the differential viability (reversal) was 15.8% (inactive). Moreover, the values for the inhibition in assay [7], in assay [8] and in assay [14] were -5.73% (inactive), 5.08% (inactive) and 0.65% (inactive), respectively. Besides, the values for the growth inhibition in [9] and in [10] were -11.3% (inactive) and -19.3% (inactive), respectively. In addition, in [11], the viability increase is -0.62% (inactive). Moreover, the RAM network inhibition in [15] was 4.18% (inactive).
Regarding `CN1CCC(NC(=O)c2cccs2)CC1`, the viability in assay [1] was 106%; in assay [3], 106% (inactive); in assay [4], 84.7% (inactive); in assay [5], 91% (inactive); in [6] (setting [16]), 83.1%; in assay [6] (setting [17]) it was 91%. Moreover, the values for the viability in assay [12] and in [13] were 96.7% (inactive) and 94.9% (inactive), respectively. Moreover, in assay [2], the Her2 level was 90% (inactive). Moreover, in assay [6] (H69AR cells + 2 uM doxorubicin), the differential viability (reversal) is 7.9% (inactive). Moreover, the results for the inhibition in assay [7], in assay [8] and in assay [14] were -4.13% (inactive), 7.5% (inactive) and 0.86% (inactive), respectively. Also, the growth inhibition in [9] was 9.33% (inactive); in assay [10] it was 17.3% (inactive). The viability increase in assay [11] was -0.16% (inactive). In assay [15], the RAM network inhibition is 1.18% (inactive).
On to `Nc1nc2n(n1)C(c1c(F)cccc1Cl)CC(c1ccc(F)cc1)N2` (stereo not drawn), for which the viability in [1] was 102%; in assay [3], 102% (inactive); in [4], 103% (inactive); in assay [5], 86.2% (inactive); in [6] (setting [16]), 89.6%; in assay [6] (setting [17]), 86.2%. Besides, the viability in assay [12] was 89.7% (inactive); in [13], 86.9% (inactive). Moreover, in assay [2], the Her2 level is 91.5% (inactive). In assay [6] (H69AR cells + 2 uM doxorubicin), the differential viability (reversal) was -3.43% (inactive). For the same molecule, the inhibition is -5.2% (inactive) in assay [7], 0.33% (inactive) in assay [8] and 0.17% (inactive) in assay [14]. Besides, the growth inhibition in assay [9] is -4.67% (inactive); in assay [10], 0.29% (inactive). Further, in [11], the viability increase is -2.4% (inactive). Moreover, the RAM network inhibition in [15] was 3.18% (inactive).
